# Experimental data: PubChem BioAssay (Tox21)
# Values without a mark were called inactive. Records with an inconclusive call do not appear. Entries that show only a call come without a potency. The source made the active and inactive calls. Unless noted, the call rests on the fitted dose curve; in most records, active means well fitted curve in the direction sought with a large enough effect in the repeat runs; inconclusive means weak or mixed curves; inactive means no such curve, though single readings can be large; an effect the other way counts as inactive or inconclusive.
# Assays:
# [1] = qHTS assay for small molecule agonists of the p53 signaling pathway (AID 651631; calls by dose curve; further: nearly all actives have a fitted effect of over 15% in size)
# In short: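 Agonist mode screen using a stably integrated beta-lactamase gene under p53 response elements in HCT-116 cells. Compound exposure lasts 16 h at 37 °C; fluorescence intensity is measured following 2 h FRET substrate loading.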
# [2] = qHTS assay for small molecules that induce genotoxicity in human embryonic kidney cells expressing luciferase-tagged ATAD5 (AID 651632); further: nearly all actives have a fitted effect of over 15% in size
# In short: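 Luminescent reporter readout, HEK293T ATAD5-luc line: 16 hr drug exposure (37C, 5% CO2) followed by Amplite, 30 min RT.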
# [3] = qHTS assay for small molecule agonists of the p53 signaling pathway - cell viability (AID 651633; calls by dose curve;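 further: p53RE-bla HCT reporter cells with a stable beta-lactamase p53 reporter; series mostly up to about 83 µM; nearly all actives have a fitted effect of over 30% in size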)
# In short: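 p53RE-bla cells, seeded at 4,000 per well and rested 5 h at 37 C/5% CO2, received compounds in DMSO for 16 h at 37 C. CellTiter-Glo was then added, and luminescence was read after 30 min at room temperature to gauge cytotoxicity.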
# [4] = qHTS assay for small molecules that induce genotoxicity in human embryonic kidney cells expressing luciferase-tagged ATAD5 - cell viability (AID 651634; calls by dose curve; further: nearly all actives have a fitted effect of over 25% in size)
# In short: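 Viability read: CellTiter-Fluor fluorescence, 30 min at 37C. Cells: HEK293T, luciferase-tagged ATAD5. Exposure: 15.5 hr, 37C, 5% CO2, compound or DMSO vehicle.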
# [5] = qHTS assay for small molecule disruptors of the mitochondrial membrane potential - cell viability (AID 720634; calls by dose curve;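 further: human HepG2 liver cancer cells; series mostly up to about 83 µM; nearly all actives have a fitted effect of over 20% in size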)
# In short: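 HepG2, 1 hr compound, 37 C. ATP luminescence via CellTiter-Glo, 30 min RT, same well as m-MPI.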
# [6] = qHTS assay for small molecule disruptors of the mitochondrial membrane potential (AID 720635)
# In short: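 HepG2 cells (2,000/well) attached overnight at 37C, then took compound for 1 hr at 37C, 5% CO2. Mito-MPS dye was added for 30 min; fluorescence was read at 490/535 nm (monomers) and 540/590 nm (aggregates).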
# [7] = qHTS assay to test for compound auto fluorescence at 590 nm (red) in HepG2 cells (AID 720674)
# In short: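 Rose Bengal sodium served as the red fluorophore standard. HepG2 monolayers (overnight attachment, MEM with 10% FBS) were exposed to test compounds for 1 hr at 37 C and read at Ex 540/Em 590 nm.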
# [8] = qHTS assay to test for compound auto fluorescence at 535 nm (green) in HepG2 cells (AID 720675)
# [9] = qHTS assay to test for compound auto fluorescence at 460 nm (blue) in HEK293 cells (AID 720678)
# In short: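 HEK293, 2,000 cells/well, 10% dialyzed FBS; attach 4-5 hr 37C; pin compound or DMSO; o/n 37C/5% CO2; fluorescence 405/460 nm; triamterene-equivalent units.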
# [10] = qHTS assay to test for compound auto fluorescence at 535 nm (green) in HEK293 cells (AID 720680)
# [11] = qHTS assay to test for compound auto fluorescence at 460 nm (blue) in HEK293 cell free culture (AID 720681)
# In short: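 Test compounds were pinned into cell-free culture medium (DMEM with 10% FBS) and fluorescence was read directly at Ex/Em 405/460 nm. Signals were expressed as fluorescence equivalents of triamterene, with DMSO vehicle as control.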
# [12] = qHTS assay to test for compound auto fluorescence at 535 nm (green) in HEK293 cell free culture (AID 720682)
# In short: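 No cells present: wells hold DMEM supplemented with 10% FBS, into which compound or vehicle is pinned. Green emission is then recorded (485 nm excitation, 535 nm emission) and scaled to fluorescein.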
# [13] = qHTS assay to test for compound auto fluorescence at 590 nm (red) in HEK293 cell free culture (AID 720683)
# In short: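 Tox21 10K library compounds were pinned into cell-free DMEM with 10% FBS and fluorescence was read at excitation 540 nm. Activity is expressed as Rose Bengal sodium equivalency.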
# [14] = qHTS assay to test for compound auto fluorescence at 590 nm (red) in HepG2 cell free culture (AID 720684)
# In short: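 Red fluorescence (540 nm excitation, 590 nm emission) was measured after compound transfer into cell-free MEM supplemented with 10% FBS. Values are equivalencies against Rose Bengal sodium.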
# [15] = qHTS assay to test for compound auto fluorescence at 460 nm (blue) in HepG2 cell free culture (AID 720685)
# In short: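 Compound (23 nL) or DMSO pinned into cell-free MEM with 10% FBS; blue fluorescence read at 405/460 nm excitation/emission, expressed as auto-fluorescence equivalency to triamterene.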
# [16] = qHTS assay to test for compound auto fluorescence at 535 nm (green) in HepG2 cell free culture (AID 720686)
# [17] = qHTS assay to test for compound auto fluorescence at 460 nm (blue) in HepG2 cells (AID 720687)
# In short: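 Cells (2,000/well in MEM with 10% FBS) attached overnight at 37 C, then were exposed to compound or DMSO for 1 hr at 37 C, 5% CO2. Fluorescence read at Ex/Em 405/460 nm, expressed as triamterene-equivalent signal.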
# [18] = qHTS assay for identifying genotoxic compounds that show differential cytotoxicity against isogenic chicken DT40 cell lines with known DNA damage response pathways - wild type cell line (AID 743012); further: potency means the concentration at half of the fitted maximal effect; nearly all actives have a fitted effect of over 60% in size
# In short: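 First, wild type DT40 cells were plated at 300 per well and equilibrated about 0.5 h at 37 C/5% CO2. Next, compounds in DMSO were added and exposure lasted 40 h. Finally, CellTiter-Glo was added for 30 min at room temperature and luminescence recorded.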
# [19] = qHTS assay for identifying genotoxic compounds that show differential cytotoxicity against isogenic chicken DT40 cell lines with known DNA damage response pathways - Rev3 mutant cell line (AID 743014); further: potency means the concentration at half of the fitted maximal effect; nearly all actives have a fitted effect of over 55% in size
# [20] = qHTS assay for identifying genotoxic compounds that show differential cytotoxicity against isogenic chicken DT40 cell lines with known DNA damage response pathways - Rad54/Ku70 mutant cell line (AID 743015); further: potency means the concentration at half of the fitted maximal effect; nearly all actives have a fitted effect of over 60% in size
# [21] = qHTS assay to identify small molecule antagonists of the androgen receptor (AR) signaling pathway - cell viability counter screen (AID 743033; further: nearly all actives have a fitted effect of over 45% in size)
# [22] = tested on: thyroid hormone receptor (rat, GH3 cells); assay: qHTS assay to identify small molecule agonists of the thyroid receptor (TR) signaling pathway (AID 743066; calls by dose curve)
# [23] = target: Estrogen receptor (Homo sapiens) (UniProt P03372); assay: qHTS assay to identify small molecule antagonists of the estrogen receptor alpha (ER-alpha) signaling pathway (AID 743069; active means well fitted curve in the direction sought with a large enough effect in the signal ratio in the repeat runs, not every such curve was filed as active; the % refers to the signal ratio)
# In short: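 HEK293 cells stably carrying an ER-alpha-UAS-bla beta-lactamase reporter were pre-cultured overnight in 2% charcoal-stripped FBS medium. Test compounds in DMSO were added together with 17beta-estradiol for 18 hr at 37C. Read-out was fluorescence after 2 hr with LiveBLAzer B/G FRET substrate at room temperature.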
# [24] = qHTS assay to identify small molecule antagonists of the estrogen receptor alpha (ER-alpha) signaling pathway - cell viability counter screen (AID 743074; calls by dose curve; further: nearly all actives have a fitted effect of over 45% in size)
# [25] = target: Estrogen receptor (Homo sapiens) (UniProt P03372); assay: qHTS assay to identify small molecule agonists of the estrogen receptor alpha (ER-alpha) signaling pathway (AID 743075; calls by dose curve)
# [26] = target: Estrogen receptor (Homo sapiens) (UniProt P03372); assay: qHTS assay to identify small molecule agonists of the estrogen receptor alpha (ER-alpha) signaling pathway using the BG1 cell line (AID 743079); further: potency means the concentration at half of the fitted maximal effect; nearly all actives have a fitted effect of over 20% in size
# [27] = qHTS assay to identify small molecule antagonists of the estrogen receptor alpha (ER-alpha) signaling pathway using the BG1 cell line (AID 743080; calls by dose curve;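 further: BG1 cells stimulated with 17beta-estradiol alongside compound; series mostly up to about 70 µM; nearly all actives have a fitted effect of over 25% in size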)
# In short: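 BG1Luc4E2, endogenous ER-alpha, 4xERE-luc; 5 d charcoal-stripped FBS, phenol red free; 24 h plating; cpd + 17beta-estradiol 21.5 h, 37 C/5% CO2; CellTiter-Fluor viability 30 min, then ONE-Glo luciferase 30 min RT.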
# [28] = qHTS assay to identify small molecule antagonists of the estrogen receptor alpha (ER-alpha) signaling pathway using the BG1 cell line - cell viability counter screen (AID 743081);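 further: compound given together with 17beta-estradiol as the ER stimulus; series mostly up to about 70 µM; nearly all actives have a fitted effect of over 45% in size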
# Aromatase (Homo sapiens) = Aromatase (Homo sapiens) (UniProt P11511); assay: qHTS assay to identify aromatase inhibitors (AID 743083); further: series mostly up to about 70 µM; nearly all actives have a fitted effect of over 55% in size
# [29] = qHTS assay to identify aromatase inhibitors - cell viability counter screen (AID 743084);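 further: cells stimulated with testosterone during compound exposure; nearly all actives have a fitted effect of over 55% in size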
# [30] = target: Aryl hydrocarbon receptor (Homo sapiens) (UniProt P35869); assay: qHTS assay to identify small molecule that activate the aryl hydrocarbon receptor (AhR) signaling pathway (AID 743085);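 further: HG2L7.5c1 human HepG2 liver cells with stably integrated DRE-driven firefly reporter; series mostly up to about 70 µM; nearly all actives have a fitted effect of over 15% in size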
# In short: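 Compounds were tested in HepG2 hepatocellular carcinoma cells harbouring a stably integrated luciferase gene under control of 20 DREs. Increased reporter signal after 24 h treatment at 37C was taken as AhR activation.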
# [31] = qHTS assay to identify small molecule that activate the aryl hydrocarbon receptor (AhR) signaling pathway - cell viability counter screen (AID 743086);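 further: HepG2 liver cells carrying the AhR DRE luciferase reporter; series mostly up to about 70 µM; nearly all actives have a fitted effect of over 45% in size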
# In short: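 HepG2-AhR-luc (HG2L7.5c1) cells, 4000/well, were preincubated 5 h at 37C, exposed to compound in qHTS format for 24 hr at 37C, then given CellTiter-Fluor for 30 min; viability was read as fluorescence in the reporter wells.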
# [32] = target: Peroxisome proliferator-activated receptor gamma (Homo sapiens) (UniProt P37231); assay: qHTS assay to identify small molecule agonists of the peroxisome proliferator-activated receptor gamma (PPARg) signaling pathway (AID 743094; active means well fitted activation curve with a large enough effect in the signal ratio in the repeat runs, not every such curve was filed as active; the % refers to the signal ratio)
# In short: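 Compounds dissolved in DMSO were added to PPARg UAS-bla HEK293H cells for 17 h at 37C, and reporter expression was quantified by fluorescence intensity after 1 h with LiveBLAzer B/G FRET substrate.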
# [33] = target: Acetylcholinesterase (Homo sapiens) (UniProt P22303); assay: Acetylcholinesterase (AChE) small molecule antagonists: enzyme-based qHTS assay (AID 1347397; calls by dose curve; further: nearly all actives have a fitted effect of over 55% in size); conditions: Potency: AChE enzyme activity inhibition; outcome: AChE enzyme activity inhibition
# In short: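 Recombinant human AChE, dispensed at 50 mU/mL, was preincubated with Tox21 10K compounds or DMSO vehicle for 30 min at room temperature. DTNB plus acetylthiocholine was then added, and thiocholine was measured colorimetrically after a further 10 min.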
# [34] = target: Acetylcholinesterase (Homo sapiens) (UniProt P22303); assay: Acetylcholinesterase (AChE) small molecule antagonists: fluorescence cell-based qHTS assay (AID 1347398; calls by dose curve; further: nearly all actives have a fitted effect of over 50% in size); conditions: Potency: AChE activity; outcome: AChE activity
# In short: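 Human SH-SY5Y cells were plated overnight at 37 C, exposed to compound for 30 min at 37 C, 5% CO2, then given acetylthiocholine plus Thiolite Green for 40 min at room temperature; thiocholine fluorescence (Ex/Em 490/520 nm) reports endogenous AChE activity.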
# [35] = target: Acetylcholinesterase (Homo sapiens) (UniProt P22303); assay: Acetylcholinesterase (AChE) small molecule antagonists: enzyme-based qHTS assay with human liver microsomes (AID 1347399; calls by dose curve; further: nearly all actives have a fitted effect of over 60% in size); conditions: Potency: qHTS inhibition; outcome: qHTS inhibition
# In short: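 Recombinant human AChE (50 mU/mL in the enzyme mix) and human liver microsomes (0.25 mg/mL final) were preincubated with compound and NADPH (0.25 mg/mL final) for 30 min at 37 C. Acetylthiocholine/DTNB was then added; thiocholine was read colorimetrically after 10 min at room temperature.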
# Chain of Acetylcholinesterase (Homo sapiens) (P22303 whole entry, looked up): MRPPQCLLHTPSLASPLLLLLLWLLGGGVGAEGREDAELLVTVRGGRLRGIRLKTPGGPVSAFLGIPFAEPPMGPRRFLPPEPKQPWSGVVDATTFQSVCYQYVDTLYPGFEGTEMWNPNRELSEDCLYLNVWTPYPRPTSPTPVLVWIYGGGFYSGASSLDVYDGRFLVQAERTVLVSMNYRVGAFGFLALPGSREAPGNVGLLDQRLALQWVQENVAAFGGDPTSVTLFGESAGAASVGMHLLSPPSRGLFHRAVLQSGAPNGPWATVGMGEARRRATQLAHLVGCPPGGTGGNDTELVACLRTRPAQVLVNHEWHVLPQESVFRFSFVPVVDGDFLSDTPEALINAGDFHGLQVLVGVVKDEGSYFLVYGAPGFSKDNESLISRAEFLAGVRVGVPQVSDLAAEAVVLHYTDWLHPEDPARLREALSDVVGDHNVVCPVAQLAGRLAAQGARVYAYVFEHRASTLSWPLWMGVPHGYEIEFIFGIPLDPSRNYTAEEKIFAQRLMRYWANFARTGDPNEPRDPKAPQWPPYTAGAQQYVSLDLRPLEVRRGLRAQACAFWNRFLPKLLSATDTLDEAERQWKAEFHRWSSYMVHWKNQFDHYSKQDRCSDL
# Chain of Estrogen receptor (Homo sapiens) (P03372 whole entry, looked up): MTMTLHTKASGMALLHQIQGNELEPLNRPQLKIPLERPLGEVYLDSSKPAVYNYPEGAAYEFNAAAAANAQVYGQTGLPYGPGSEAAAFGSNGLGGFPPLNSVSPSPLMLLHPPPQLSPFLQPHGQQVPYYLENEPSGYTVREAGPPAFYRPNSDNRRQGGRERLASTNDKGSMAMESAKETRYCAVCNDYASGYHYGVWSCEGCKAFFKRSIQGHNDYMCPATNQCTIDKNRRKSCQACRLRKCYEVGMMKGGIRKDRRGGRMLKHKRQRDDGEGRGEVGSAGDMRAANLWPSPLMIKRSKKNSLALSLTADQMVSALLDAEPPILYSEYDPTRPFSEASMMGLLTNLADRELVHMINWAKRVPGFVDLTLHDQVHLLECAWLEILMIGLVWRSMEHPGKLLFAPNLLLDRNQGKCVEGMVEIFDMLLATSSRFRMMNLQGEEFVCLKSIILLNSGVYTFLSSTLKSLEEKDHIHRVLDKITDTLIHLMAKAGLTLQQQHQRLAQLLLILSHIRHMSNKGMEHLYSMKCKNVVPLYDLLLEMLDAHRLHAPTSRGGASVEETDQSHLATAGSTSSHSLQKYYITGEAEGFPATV
# Chain of Peroxisome proliferator-activated receptor gamma (Homo sapiens) (P37231 whole entry, looked up): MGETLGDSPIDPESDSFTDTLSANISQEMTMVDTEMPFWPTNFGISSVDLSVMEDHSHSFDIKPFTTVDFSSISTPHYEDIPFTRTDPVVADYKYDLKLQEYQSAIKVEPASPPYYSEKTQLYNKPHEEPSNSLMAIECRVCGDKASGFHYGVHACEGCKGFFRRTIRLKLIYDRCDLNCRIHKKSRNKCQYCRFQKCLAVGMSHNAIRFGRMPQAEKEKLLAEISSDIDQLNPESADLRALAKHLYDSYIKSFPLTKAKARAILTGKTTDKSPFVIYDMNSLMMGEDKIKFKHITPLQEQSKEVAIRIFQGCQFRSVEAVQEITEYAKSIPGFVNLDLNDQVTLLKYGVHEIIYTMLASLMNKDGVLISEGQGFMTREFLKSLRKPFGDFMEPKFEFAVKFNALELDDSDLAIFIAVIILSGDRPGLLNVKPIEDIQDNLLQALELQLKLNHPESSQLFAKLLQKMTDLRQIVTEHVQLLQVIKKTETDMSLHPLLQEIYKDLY
# Chain of Aromatase (Homo sapiens) (P11511 whole entry, looked up): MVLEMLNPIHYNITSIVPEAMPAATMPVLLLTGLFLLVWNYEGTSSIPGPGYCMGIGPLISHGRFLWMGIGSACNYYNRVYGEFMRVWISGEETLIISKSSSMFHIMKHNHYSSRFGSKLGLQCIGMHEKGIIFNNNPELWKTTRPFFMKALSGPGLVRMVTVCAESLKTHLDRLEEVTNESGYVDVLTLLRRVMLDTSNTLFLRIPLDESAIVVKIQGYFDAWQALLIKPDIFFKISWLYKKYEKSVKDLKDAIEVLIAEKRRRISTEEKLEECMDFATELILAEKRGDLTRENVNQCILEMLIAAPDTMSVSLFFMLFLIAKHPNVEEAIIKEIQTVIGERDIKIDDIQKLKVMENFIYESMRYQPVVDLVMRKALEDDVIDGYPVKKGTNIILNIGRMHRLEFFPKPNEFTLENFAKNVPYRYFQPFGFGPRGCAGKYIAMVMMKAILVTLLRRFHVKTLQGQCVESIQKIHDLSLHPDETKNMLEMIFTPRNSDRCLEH
# Chain of Aryl hydrocarbon receptor (Homo sapiens) (P35869 whole entry, looked up): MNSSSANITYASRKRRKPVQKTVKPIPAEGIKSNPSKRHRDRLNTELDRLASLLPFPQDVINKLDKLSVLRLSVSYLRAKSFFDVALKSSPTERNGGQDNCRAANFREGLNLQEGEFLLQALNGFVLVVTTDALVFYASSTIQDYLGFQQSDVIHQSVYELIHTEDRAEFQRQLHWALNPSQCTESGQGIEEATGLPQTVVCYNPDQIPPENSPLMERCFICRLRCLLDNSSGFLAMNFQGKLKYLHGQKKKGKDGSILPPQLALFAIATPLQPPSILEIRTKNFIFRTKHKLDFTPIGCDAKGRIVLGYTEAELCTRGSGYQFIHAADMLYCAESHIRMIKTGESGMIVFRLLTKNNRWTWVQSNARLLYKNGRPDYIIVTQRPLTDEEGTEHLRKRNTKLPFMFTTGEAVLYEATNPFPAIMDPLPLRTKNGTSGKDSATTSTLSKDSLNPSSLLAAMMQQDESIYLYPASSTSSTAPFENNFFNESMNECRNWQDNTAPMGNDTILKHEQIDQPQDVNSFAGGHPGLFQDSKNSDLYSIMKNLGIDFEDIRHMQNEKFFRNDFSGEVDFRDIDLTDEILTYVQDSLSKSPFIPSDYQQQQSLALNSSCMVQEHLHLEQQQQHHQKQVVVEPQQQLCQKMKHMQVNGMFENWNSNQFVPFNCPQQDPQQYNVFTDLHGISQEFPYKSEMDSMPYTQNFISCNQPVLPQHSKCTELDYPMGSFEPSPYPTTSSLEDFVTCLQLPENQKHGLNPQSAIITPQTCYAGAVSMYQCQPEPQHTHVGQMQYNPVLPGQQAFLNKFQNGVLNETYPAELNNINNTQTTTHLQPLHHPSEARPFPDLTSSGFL
smiles,measurement,setting,value
CC(C)=CCN1CC[C@]2(C)c3cc(O)ccc3C[C@H]1[C@H]2C,Potency,[1],inactive
same,Potency,[2],inactive
same,Potency,[3],inactive
same,Potency,[4],inactive
same,Potency,[5],inactive
same,Potency,[6],inactive
same,outcome,[7],inactive
same,Potency,[8],inactive
same,Potency,[9],inactive
same,Potency,[10],inactive
same,Potency,[11],inactive
same,Potency,[12],inactive
same,outcome,[13],inactive
same,outcome,[14],inactive
same,Potency,[15],inactive
same,Potency,[16],inactive
same,Potency,[17],inactive
same,Potency,[18],24.3 µM (active)
same,Potency,[19],27.3 µM (active)
same,Potency,[20],27.3 µM (active)
same,Potency,[21],inactive
same,Potency,[22],inactive
same,Potency,[23],inactive
same,Potency,[24],inactive
same,Potency,[25],inactive
same,Potency,[26],30.6 µM (active)
same,Potency,[27],inactive
same,Potency,[28],inactive
same,Potency,Aromatase (Homo sapiens),inactive
same,Potency,[29],inactive
same,Potency,[30],inactive
same,Potency,[31],inactive
same,Potency,[32],inactive
CC1=CC(=O)CC(C)(C)C1(O)/C=C/C(C)=C\C(=O)O (configuration not stated),Potency,[33],inactive
same,Potency,[34],inactive
same,Potency,[35],inactive
CCOCCC(=O)OCC,Potency,[33],inactive
same,Potency,[34],inactive
same,Potency,[35],inactive
CNC(=O)c1c(I)c(NC(=O)CCCCC(=O)Nc2c(I)c(C(=O)O)c(I)c(C(=O)NC)c2I)c(I)c(C(=O)O)c1I,Potency,[33],inactive
same,Potency,[34],inactive
same,Potency,[35],inactive
